Experimental data taken from PMC5540273 (PLoS ONE, 2017).

Columns and labels:
Settings in all cases: concentration: 1 μM,replicates: in singlicate; n = 1
SNARK = system: T1, SNARK
T1 construct: gene NUAK2

SNRK = system: SNRK
SRC = system: SRC
SRMS = system: SRMS
SRPK1 = system: SRPK1
SRPK2 = system: SRPK2
SRPK3 = system: SRPK3
STK16 = system: STK16
STK33 = system: STK33
STK35 = system: STK35
STK36 = system: STK36
STK39 = system: STK39
SYK = system: SYK
SgK110 = system: SgK110
TAK1 = system: T2, TAK1
T2 construct: gene MAP3K7

TAOK1 = system: TAOK1
TAOK2 = system: TAOK2
TAOK3 = system: TAOK3
TBK1 = system: TBK1
TEC = system: TEC
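Also: KINOMEscan kinase panel screen.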

Structure (SMILES)	%Inh (SNARK) [%]	%Inh (SNRK) [%]	%Inh (SRC) [%]	%Inh (SRMS) [%]	%Inh (SRPK1) [%]	%Inh (SRPK2) [%]	%Inh (SRPK3) [%]	%Inh (STK16) [%]	%Inh (STK33) [%]	%Inh (STK35) [%]	%Inh (STK36) [%]	%Inh (STK39) [%]	%Inh (SYK) [%]	%Inh (SgK110) [%]	%Inh (TAK1) [%]	%Inh (TAOK1) [%]	%Inh (TAOK2) [%]	%Inh (TAOK3) [%]	%Inh (TBK1) [%]	%Inh (TEC) [%]
NC(=O)c1ccc(-c2cc3ncnc(SCC(=O)O)c3s2)cc1	0	0	0	0	0	0	0	54	0	0	0	0	0	0	0	0	0	0	8	0
CS(=O)(=O)Nc1ccc(-c2ccnc3[nH]ccc23)cc1 [GSK993273]	40	0	0	0	77	0	75	81	5	15	0	24	52	0	33	27	0	0	10	16
O=C(Nc1cccc(Oc2ccc3nccn3n2)c1)Nc1cccc(C(F)(F)F)c1	0	0	0	0	0	0	14	9	21	0	0	0	0	16	0	0	0	0	8	0
CCn1c(-c2nonc2N)nc2cncc(CNC3CCNCC3)c21.Cl [SB-747651]	13	0	0	0	23	0	0	15	0	0	0	24	21	2	0	0	1	0	7	2
O=C(NOCC1CC1)c1cc(Br)c(F)c(F)c1Nc1ccc(I)cc1Cl	0	0	2	0	0	0	0	20	0	0	0	0	13	0	0	0	27	0	5	0
COc1cc(Nc2nccc(N3CCC(NC(=O)c4cccc(C#N)c4)C3)n2)cc(OC)c1OC (stereo not shown) [GSK1379751]	3	0	22	0	49	24	0	64	0	0	0	0	0	0	0	0	0	0	10	0
COc1ccc(Nc2nccc(N3CCC(NC(=O)c4cccc(C#N)c4)C3)n2)cc1 (stereo not shown) [GSK1379730]	0	0	19	0	36	0	0	2	10	0	0	0	19	0	0	0	0	0	0	0
O=C(Nc1ccccc1)c1cccc(Oc2ccc3nccn3n2)c1	0	0	0	0	2	0	0	0	12	0	5	3	14	6	11	5	0	0	0	0
Cl.Cl.NC[C@H](CC1CCCCC1)NC(=O)c1ccc(-c2ccnc3[nH]ccc23)s1 [GSK1581428]	98.3	0	17	0	85	12	91.6	54	98.4	63	0	7	20	95.3	64	87	0	14	29	0
CS(=O)(=O)c1cccc(CNc2nc(Nc3ccc4c(c3)[C@@H]3C[C@@H]4CNC3=O)ncc2C(F)(F)F)c1	97.6	0	0	0	91.6	0	49	97.3	0	0	10	9	93.8	0	92.2	51	24	36	98.6	0
O=C(Nc1ccc(Oc2ccc3nc(NC(=O)C4CC4)cn3n2)c(F)c1)c1cccn(-c2ccccc2)c1=O	0	3	10	0	14	16	24	0	23	0	1	0	30	0	0	0	0	0	54	44
Cc1ccc(Nc2ccnc(Nc3ccc4c(c3)CS(=O)(=O)C4)n2)cc1O.Cl [GW579362]	52	6	99.9	87	99.2	18	83	98.5	89	22	92.2	17	93.2	0	99.5	81	30	47	90	83
Cn1cc(-c2cccc3c(N)c(C(N)=O)nnc23)cn1	9	11	0	24	45	11	39	11	27	8	6	29	11	0	21	25	29	12	31	0
C[C@@H](Oc1cc(-n2cnc3ccc(-c4ccncc4)cc32)sc1C(N)=O)c1ccccc1Cl [GSK483724]	51	0	5	0	73	0	25	80	19	0	0	7	12	0	39	0	0	0	17	11
COc1cc2c(Nc3ccc(NC(=O)c4ccccc4)cc3)ncnc2cc1OCCCN1CCOCC1 [GSK301329]	7	0	20	19	0	0	2	12	41	4	0	0	7	0	0	0	0	0	0	0
O=C(Nc1cccc(C(F)(F)F)c1)c1cccc(Oc2ccc3nccn3n2)c1	0	1	17	0	3	0	4	7	22	8	0	2	14	26	4	4	9	0	12	7
CC(=O)Nc1nc2cnc(Nc3cc(NC(=O)c4cccc(CC(C)(C)C#N)c4)ccc3C)nc2s1	0	17	56	0	46	0	9	25	0	0	8	22	0	0	41	0	0	0	12	7
COC(=O)c1cccc(NC(=O)NC2CCN(c3ccnc(Nc4cc(OC)c(OC)c(OC)c4)n3)C2)c1 (stereo not shown) [GSK1379767]	21	0	19	0	35	45	4	61	0	0	0	5	34	0	12	0	0	0	32	0
C[C@@H](Oc1cc(-n2cnc3cc(-c4ccncc4)ccc32)sc1C(N)=O)c1ccccc1Cl [GSK479719]	95.4	3	26	0	89	0	64	46	1	0	0	6	52	0	0	0	0	0	0	7
OCCn1cc(-c2cnc3nnn(Cc4ccc5ncccc5c4)c3n2)cn1	0	0	0	0	0	4	0	0	0	0	0	0	0	0	12	0	0	0	0	0
COC(=O)c1cccc(NC(=O)NC2CCN(c3ccnc(NCc4ccc(F)cc4)n3)CC2)c1 [GSK1379860]	0	0	0	0	61	0	0	0	0	0	0	0	25	0	0	0	0	0	0	15

Structure (SMILES)	%Inh (SNARK) [%]	%Inh (SNRK) [%]	%Inh (SRC) [%]	%Inh (SRMS) [%]	%Inh (SRPK1) [%]	%Inh (SRPK2) [%]	%Inh (SRPK3) [%]	%Inh (STK16) [%]	%Inh (STK33) [%]	%Inh (STK35) [%]	%Inh (STK36) [%]	%Inh (STK39) [%]	%Inh (SYK) [%]	%Inh (SgK110) [%]	%Inh (TAK1) [%]	%Inh (TAOK1) [%]	%Inh (TAOK2) [%]	%Inh (TAOK3) [%]	%Inh (TBK1) [%]	%Inh (TEC) [%]
CC(C)S(=O)(=O)N1CCN(Cc2ccc3c(c2)nc(NC(=O)c2ccsc2)n3C[C@H](O)c2ccccc2)CC1 [GW635815]	23	0	96.3	1	0	0	0	83	60	0	0	10	78	0	79	0	0	0	50	0
Cc1ccn2nc(-c3ccc(F)cc3)c(-c3ccncc3)c2c1.Cl [GW457859]	7	52	0	0	13	68	0	1	0	0	24	4	18	0	64	0	0	0	14	0
Cc1cccc2c(-c3ccncc3)c(-c3ccc(F)cc3)nn12.Cl [GW461487]	17	0	0	0	0	0	100	4	0	0	24	12	25	0	0	1	0	5	16	0
CS(=O)c1ccc(-c2coc3ccc(-c4n[nH]c(=O)o4)cc23)cc1 (stereo not shown)	21	10	22	0	0	1	0	52	0	9	0	19	0	0	30	0	3	0	20	0
FC(F)(F)c1cc(Br)cc(Nc2nccc(-c3cnn4ncccc34)n2)c1 [GW810578]	47	0	39	6	9	0	0	42	12	9	19	0	21	0	62	58	0	4	17	0
Cc1ccc(CC(=O)N2CCc3cc(-c4cn(C)c5ncnc(N)c45)ccc32)cc1 [GSK2634758]	37	8	0	6	13	31	10	100	0	5	3	1	33	0	17	0	0	0	4	0
Cc1ccc(C(=O)Nc2ccc(Oc3ccc4nc(NC(=O)C5CC5)cn4c3)c(F)c2)c(=O)n1-c1ccccc1	0	0	11	0	0	23	25	17	24	0	3	25	59	0	0	0	0	0	44	55
Cn1ccc2ncnc(Oc3ccc(NC(=O)Nc4cccc(C(F)(F)F)c4)c(Cl)c3)c21	0	0	7	0	45	0	0	4	60	0	0	0	1	0	31	0	23	0	15	0
C[C@@H]1CNc2c(sc3ccc4nc(-c5ccc(O)cc5)ccc4c23)C(=O)N1	85	2	0	0	0	0	24	30	78	9	5	6	0	0	44	86	0	0	8	5
COc1cccc(CNC(=O)NC2CCN(c3ccnc(Nc4cc(OC)c(OC)c(OC)c4)n3)C2)c1 (stereo not shown) [GSK1379765]	45	0	24	0	39	0	73	64	0	8	0	10	9	0	0	0	0	0	36	13
CN1CCN(CCNc2nc3cc(Oc4ccc(NC(=O)Nc5cc(C(F)(F)F)ccc5F)cc4)ccc3[nH]2)CC1.Cl.Cl [GW768504]	0	0	0	18	9	0	10	0	0	0	13	0	16	57	0	0	38	0	28	0
Cn1ccc2ncnc(Oc3ccc(NC(=O)Nc4cnn(C(C)(C)C)c4)c(Cl)c3)c21	10	0	82	0	74	11	0	16	7	0	7	0	0	38	85	0	15	0	10	0
COc1cccc(C2=C(Nc3cccc(Cl)c3)C(=O)NC2=O)c1 [SB-341556]	47	9	0	0	42	0	24	14	0	94.9	0	8	3	0	3	21	0	23	2	0
NC(=O)Nc1sc(-c2ccc(F)cc2)cc1C(N)=O [GW789449]	75	6	55	18	81	35	90.6	26	0	0	0	0	32	0	75	61	41	3	41	1
CN(c1cccc(CNc2nc(Nc3ccc4c(c3)CC(=O)N4)ncc2C(F)(F)F)c1)S(C)(=O)=O	76	0	4	0	73	0	31	90.2	0	8	20	0	37	0	43	0	16	0	70	0
COc1cc2ncn(-c3cc(OCC4CCCCC4)c(C(N)=O)s3)c2cc1OC [GSK204559]	15	0	21	0	84	0	31	4	12	30	0	7	35	0	96.5	0	0	0	26	13
Cc1nnc(-c2ccc3occ(-c4ccc(S(C)=O)cc4)c3n2)o1 (stereo not shown)	0	0	0	0	0	0	0	11	0	45	0	0	0	3	0	0	0	0	30	0
Cn1ccc2ncnc(Oc3ccc(NC(=O)Nc4cncc(C(F)(F)F)c4)c(Cl)c3)c21	0	0	5	0	73	0	0	4	8	0	0	0	0	9	11	0	0	0	0	0
CN(c1ccccc1CNc1nc(Nc2ccc3c(c2)CC(=O)N3)ncc1C(F)(F)F)S(C)(=O)=O	93.4	0	70	0	46	0	39	99.9	68	0	8	0	86	0	76	92.7	6	86	48	0
CCOC(=O)N1CCC(n2cnc(-c3ccc(F)cc3)c2-c2ccnc(N)n2)CC1 [SB-219952]	0	10	0	0	9	0	28	6	0	38	47	46	13	0	42	0	3	0	16	0
